Test [1] is described as follows: Cytotoxicity counterscreen for inhibitors of SARS-CoV-2 cell entry (AID 1645845). Also: nearly all actives have a fitted effect of over 50% in size. A digest of the protocol:
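Counterscreen run in the same HEK293-ACE2 line as the pseudotyped-particle entry assay, without particles. Viability after 48 h at 37 C was read as ATP luminescence, scaled between cell-containing and cell-free wells.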

Test [2] can be described thus: Primary qHTS to identify inhibitors of SARS-CoV-2 cell entry (AID 1645846). Also: nearly all actives have a fitted effect of over 45% in size. Also: potency is read from the fitted curve at half-maximal effect. The settings on record: activity change, negative = inhibition: at 57.1 µM (top of the series) unless noted. The essentials: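 Using luciferase-reporting pseudoviruses carrying Wuhan-Hu-1 spike, the screen tracks entry into stably ACE2-expressing cells over 48 hr. Activity is expressed relative to spike particles versus particles lacking any fusion protein.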

Results filed as inconclusive are left out. Entries that show only a call come without a potency. Calls of active or inactive are those of the source. Calls follow the shape of the full dose curve.

Consider `Cc1cccc(C)c1NC(=O)C(C)N` (centres undefined), for which, in test [1], the Potency entry is “inactive”. In addition, the activity change, negative = inhibition in test [2] is 4.4%.

With `CN(C)CCN(Cc1cccs1)c1ccccn1`, the Potency entry in test [1] is “inactive”. Besides, the activity change, negative = inhibition in test [2] was -3.24%.

For `O=C(O)CCC(=O)OC[C@@H](NC(=O)C(Cl)Cl)[C@H](O)c1ccc([N+](=O)[O-])cc1`, the Potency entry in test [1] is “inactive”. Besides, the activity change, negative = inhibition in test [2] is -2.41%.

With `CC1(C)[C@@H]2CC[C@@]1(C)C(=O)C2`, the Potency entry in test [1] and in test [2] was “inactive” each time.

Regarding `Cc1ncc(COP(=O)(O)O)c(C=O)c1O`, the Potency result in test [1] is “inactive”. For the same compound, the activity change, negative = inhibition in test [2] is -19%.

For `N[C@@H](Cc1c[nH]c2ccc(O)cc12)C(=O)O`, the Potency result in test [1] and in test [2] was “inactive” each time.

For `CNC(=O)c1cnn(-c2nc(N)c3ncn([C@@H]4O[C@H](CO)[C@@H](O)[C@H]4O)c3n2)c1`, the Potency result in test [1] and in test [2] was “inactive” in each case.

Consider `COc1ccc(CN(CCN(C)C)c2ccccn2)cc1`, for which the Potency result in test [1] is “inactive”. In test [2], the activity change, negative = inhibition was -6.08%.

With `CN1CCN(CCCN2c3ccccc3Sc3ccc(S(=O)(=O)N(C)C)cc32)CC1`, the Potency result in test [1] was “inactive”. In test [2], the Potency is 25.1 µM (active).

As for `CCOc1c(N2CCOCC2)cnn(C)c1=O`, the Potency result in test [1] and in test [2] was “inactive” each time.

Regarding `CC1CC(=O)NN=C1c1ccc(NCC(C)(C)NCC(O)COc2cc(Cl)ccc2C#N)cc1` (centres undefined), the Potency result in test [1] was “inactive”. Further, the activity change, negative = inhibition in test [2] is -23.2%.

In the case of `Cn1cnc2c1c(=O)[nH]c(=O)n2C`, the Potency result in test [1] and in test [2] was “inactive” throughout.

`CO[C@]1(NC(=O)CSC(F)F)C(=O)N2C(C(=O)O)=C(CSc3nnnn3CCO)CO[C@H]21`: the Potency entry in test [1] and in test [2] was “inactive” in each case.

For `O=[N+]([O-])c1nccn1CO[C@@H](CO)[C@H](O)CO`, the Potency entry in test [1] and in test [2] was “inactive” throughout.

Consider `CC(=O)OCC(=O)Nc1cc(C#N)cc(NC(=O)COC(C)=O)c1Cl`, for which the Potency entry in test [1] and in test [2] was “inactive” in each case.

With `NC(=O)C1(N2CCCCC2)CCN(CCCC(=O)c2ccc(F)cc2)CC1`, in test [1], the Potency entry is “inactive”. Besides, the activity change, negative = inhibition in test [2] came out at 3.21%.

Turning to `COc1cc([C@H]2Oc3cc([C@H]4Oc5cc(O)cc(O)c5C(=O)[C@@H]4O)ccc3O[C@@H]2CO)ccc1O`, the Potency result in test [1] is “inactive”. Further, in test [2], the activity change, negative = inhibition is -12.9%.

`C[C@H]1COc2c(C3(N)CC3)c(F)cc3c(=O)c(C(=O)O)cn1c23`: in test [1], the Potency entry was “inactive”. Further, in test [2], the activity change, negative = inhibition was -12.8%.

`CC(=O)N(CC(O)CN(C(C)=O)c1c(I)c(C(=O)NCC(O)CO)c(I)c(C(=O)NCC(O)CO)c1I)c1c(I)c(C(=O)NCC(O)CO)c(I)c(C(=O)NCC(O)CO)c1I` (centres undefined): the Potency entry in test [1] and in test [2] was “inactive” in each case.

As for `CNC[C@H](O)c1ccc(O)c(O)c1`, the Potency entry in test [1] and in test [2] was “inactive” throughout.

Regarding `C[C@H](N)C(=O)N[C@@H](C)C(=O)NC1[C@H]2CN(c3nc4c(cc3F)c(=O)c(C(=O)O)cn4-c3ccc(F)cc3F)C[C@@H]12` (some centres undefined), the Potency result in test [1] was “inactive”. Also, in test [2], the activity change, negative = inhibition is -23%.

`C#C[C@]1(O)CC[C@H]2[C@@H]3CCc4cc(OC)ccc4[C@H]3CC[C@@]21C`: the Potency result in test [1] and in test [2] was “inactive” throughout.

For `CSc1ccc(C(=O)c2[nH]c(=O)[nH]c2C)cc1`, the Potency result in test [1] and in test [2] was “inactive” each time.

`CCOC(=O)OC(C)OC(=O)[C@@H]1N2C(=O)[C@@H](NC(=O)[C@H](N)c3ccccc3)[C@H]2SC1(C)C` (some centres undefined): the Potency result in test [1] was “inactive”. Moreover, the activity change, negative = inhibition in test [2] is -12.7%.

For the compound `CN1CCOC(c2ccccc2)c2ccccc2C1` (centres undefined), the Potency result in test [1] and in test [2] was “inactive” in each case.

Take `CCN1C(=O)c2ccccc2C1Nc1ccc(OCCN2CCCCC2)cc1` (centres undefined): the Potency entry in test [1] is “inactive”. For the same compound, in test [2], the activity change, negative = inhibition was determined as 0.117%.

Turning to `Nc1nc2ncc(CNc3ccc(C(=O)N[C@@H](CCC(=O)O)C(=O)O)cc3)nc2c(=O)[nH]1`, the Potency result in test [1] and in test [2] was “inactive” in each case.
